# Measured values reported in publication PMC7862700, “An all-to-all approach to the identification of sequence-specific readers for epigenetic DNA modifications on cytosine”.
# Columns and labels:
# Assay in all cases: DAPPL (digital affinity profiling via proximity ligation, sequencing); 10 mM Tris-HCl pH 7.5, 50 mM NaCl, 1 mM DTT, 4% glycerol, room temperature, 30 min; GST-TFs on glutathione beads, 16-mer random dsDNA library, 0.1% formaldehyde crosslink after washing; high values mean tight binding
# [1] = molecular target: T1, FLI1 (Homo sapiens, UniProt Q01543 1-452); conditions: protein: recombinant; tags: N-terminal GST; dsDNA, one strand shown
# T1 sequence: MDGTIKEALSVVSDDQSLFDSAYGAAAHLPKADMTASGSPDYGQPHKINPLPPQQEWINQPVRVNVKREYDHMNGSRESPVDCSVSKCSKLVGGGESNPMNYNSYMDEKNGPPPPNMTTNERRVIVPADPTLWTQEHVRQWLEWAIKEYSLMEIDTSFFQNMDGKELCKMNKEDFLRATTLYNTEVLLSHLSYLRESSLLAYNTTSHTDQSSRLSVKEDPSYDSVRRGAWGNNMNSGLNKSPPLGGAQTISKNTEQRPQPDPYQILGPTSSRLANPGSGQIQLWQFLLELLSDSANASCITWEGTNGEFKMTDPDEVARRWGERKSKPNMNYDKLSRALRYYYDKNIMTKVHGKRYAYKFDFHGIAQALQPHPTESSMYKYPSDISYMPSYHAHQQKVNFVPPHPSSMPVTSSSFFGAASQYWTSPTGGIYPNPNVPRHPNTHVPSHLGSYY
# Procedure, shortened: (§1)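 Pools of DNA-barcoded human transcription factors, expressed in yeast as GST fusions on glutathione beads and combined with a tag-only sample, were incubated with 200 nmole of a 16-mer random double-stranded DNA library. Incubation took 30 min at room temperature in Tris/NaCl/DTT/glycerol buffer and was followed by washing, 0.1% formaldehyde crosslinking, proximity ligation (BsaI/T4 ligase, 1 h, 37 °C), PCR amplification and sequencing on an Illumina NextSeq500. Binding signal is the ratio of a hexamer's read frequency for a factor to its frequency for the tag-only sample.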
# [2] = molecular target: T2, ELK1 (Homo sapiens, UniProt P19419 1-428); conditions: protein: recombinant; tags: N-terminal GST; dsDNA, one strand shown
# T2 sequence: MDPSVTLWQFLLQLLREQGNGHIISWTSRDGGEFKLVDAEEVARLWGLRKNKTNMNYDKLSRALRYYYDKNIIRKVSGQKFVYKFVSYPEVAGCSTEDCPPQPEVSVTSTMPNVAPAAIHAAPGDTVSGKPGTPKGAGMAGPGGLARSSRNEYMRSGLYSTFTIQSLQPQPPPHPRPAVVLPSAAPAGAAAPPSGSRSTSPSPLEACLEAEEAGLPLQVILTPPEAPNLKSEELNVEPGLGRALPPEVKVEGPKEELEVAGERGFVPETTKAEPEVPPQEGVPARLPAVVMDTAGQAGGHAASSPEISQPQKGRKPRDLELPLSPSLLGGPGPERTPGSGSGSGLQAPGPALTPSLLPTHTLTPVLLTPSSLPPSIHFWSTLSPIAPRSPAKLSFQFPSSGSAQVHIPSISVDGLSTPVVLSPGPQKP
# Procedure, shortened: as §1
# [3] = molecular target: T3, GABPA (Homo sapiens, UniProt Q06546 1-454); conditions: protein: recombinant; tags: N-terminal GST; dsDNA, one strand shown
# T3 sequence: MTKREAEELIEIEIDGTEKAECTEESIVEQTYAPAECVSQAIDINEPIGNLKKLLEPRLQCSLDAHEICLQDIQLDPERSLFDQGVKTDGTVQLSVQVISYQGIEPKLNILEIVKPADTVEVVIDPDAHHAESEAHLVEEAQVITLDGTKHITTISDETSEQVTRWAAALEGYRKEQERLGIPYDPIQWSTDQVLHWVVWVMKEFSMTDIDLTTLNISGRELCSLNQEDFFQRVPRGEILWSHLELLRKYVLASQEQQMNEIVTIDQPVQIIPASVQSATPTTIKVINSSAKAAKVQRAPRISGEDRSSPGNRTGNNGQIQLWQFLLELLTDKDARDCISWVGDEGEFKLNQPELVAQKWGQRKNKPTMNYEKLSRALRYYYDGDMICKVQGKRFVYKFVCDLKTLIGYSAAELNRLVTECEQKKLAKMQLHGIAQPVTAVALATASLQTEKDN
# Procedure, shortened: as §1
# [4] = molecular target: T4, ERG (Homo sapiens, UniProt P11308 1-479); conditions: protein: recombinant; tags: N-terminal GST; dsDNA, one strand shown
# T4 sequence: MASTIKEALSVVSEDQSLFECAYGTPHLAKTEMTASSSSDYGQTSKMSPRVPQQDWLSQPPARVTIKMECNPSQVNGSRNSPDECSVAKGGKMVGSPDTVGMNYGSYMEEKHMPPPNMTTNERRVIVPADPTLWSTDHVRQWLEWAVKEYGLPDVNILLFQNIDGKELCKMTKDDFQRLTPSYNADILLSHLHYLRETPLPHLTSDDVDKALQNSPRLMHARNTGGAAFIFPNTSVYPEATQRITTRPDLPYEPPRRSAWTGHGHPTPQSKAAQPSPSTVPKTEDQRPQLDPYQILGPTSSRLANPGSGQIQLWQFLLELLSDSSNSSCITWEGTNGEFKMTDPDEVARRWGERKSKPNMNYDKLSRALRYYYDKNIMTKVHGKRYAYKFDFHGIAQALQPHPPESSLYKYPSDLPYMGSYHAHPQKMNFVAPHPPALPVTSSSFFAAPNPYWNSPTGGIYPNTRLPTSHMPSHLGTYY
# Procedure, shortened: as §1
# [5] = molecular target: ELF1 (Homo sapiens, UniProt P32519 1-619); conditions: protein: recombinant; tags: N-terminal GST; dsDNA, one strand shown
# Procedure, shortened: as §1
# [6] = molecular target: T5, EHF (Homo sapiens, UniProt Q9NZC4 1-300); conditions: protein: recombinant; tags: N-terminal GST; dsDNA, one strand shown
# T5 sequence: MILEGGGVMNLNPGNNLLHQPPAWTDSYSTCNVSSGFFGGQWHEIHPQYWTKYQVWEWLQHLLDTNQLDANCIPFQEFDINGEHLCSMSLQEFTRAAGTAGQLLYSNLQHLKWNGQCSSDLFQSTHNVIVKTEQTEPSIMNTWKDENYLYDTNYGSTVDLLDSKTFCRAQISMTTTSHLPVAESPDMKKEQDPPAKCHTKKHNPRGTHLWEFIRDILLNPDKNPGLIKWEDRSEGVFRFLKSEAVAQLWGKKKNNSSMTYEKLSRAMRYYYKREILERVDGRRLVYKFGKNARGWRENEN
# Procedure, shortened: as §1
# [7] = molecular target: SPI1 (Homo sapiens, UniProt P17947 1-270); conditions: protein: recombinant; tags: N-terminal GST; dsDNA, one strand shown
# Procedure, shortened: as §1
# [8] = molecular target: SPIB (Homo sapiens, UniProt Q01892 1-262); conditions: protein: recombinant; tags: N-terminal GST; dsDNA, one strand shown
# Procedure, shortened: as §1
# [9] = molecular target: T6, ELK3 (Homo sapiens, UniProt P41970 1-407); conditions: protein: recombinant; tags: N-terminal GST; dsDNA, one strand shown
# T6 sequence: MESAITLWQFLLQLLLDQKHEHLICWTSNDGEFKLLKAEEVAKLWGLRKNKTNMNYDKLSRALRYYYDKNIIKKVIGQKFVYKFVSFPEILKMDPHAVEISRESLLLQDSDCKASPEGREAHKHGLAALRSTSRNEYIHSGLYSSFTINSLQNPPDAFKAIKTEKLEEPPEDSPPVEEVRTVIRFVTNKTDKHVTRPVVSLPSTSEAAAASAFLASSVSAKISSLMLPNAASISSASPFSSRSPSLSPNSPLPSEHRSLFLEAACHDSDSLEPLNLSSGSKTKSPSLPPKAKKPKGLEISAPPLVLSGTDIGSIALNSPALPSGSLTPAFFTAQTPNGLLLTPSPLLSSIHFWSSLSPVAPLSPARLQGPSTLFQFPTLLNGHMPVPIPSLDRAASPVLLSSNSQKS
# Procedure, shortened: as §1
# [10] = molecular target: T7, FEV (Homo sapiens, UniProt Q99581 1-238); conditions: protein: recombinant; tags: N-terminal GST; dsDNA, one strand shown
# T7 sequence: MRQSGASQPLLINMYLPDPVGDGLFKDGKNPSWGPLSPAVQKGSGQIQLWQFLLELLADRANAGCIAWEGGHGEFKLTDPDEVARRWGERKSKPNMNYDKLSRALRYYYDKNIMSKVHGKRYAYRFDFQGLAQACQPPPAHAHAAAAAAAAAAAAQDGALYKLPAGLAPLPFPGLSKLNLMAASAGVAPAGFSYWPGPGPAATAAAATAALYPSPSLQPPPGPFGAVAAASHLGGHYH
# Procedure, shortened: as §1
# [11] = molecular target: ETV5 (Homo sapiens, UniProt P41161 1-510); conditions: protein: recombinant; tags: N-terminal GST; dsDNA, one strand shown
# Procedure, shortened: as §1
# [12] = molecular target: HSF1 (Homo sapiens, UniProt Q00613 1-529); conditions: protein: recombinant; tags: N-terminal GST; chain copies: 3; dsDNA, one strand shown
# Procedure, shortened: as §1
# [13] = molecular target: T8, SPIC (Homo sapiens, UniProt Q8N5J4 1-248); conditions: protein: recombinant; tags: N-terminal GST; dsDNA, one strand shown
# T8 sequence: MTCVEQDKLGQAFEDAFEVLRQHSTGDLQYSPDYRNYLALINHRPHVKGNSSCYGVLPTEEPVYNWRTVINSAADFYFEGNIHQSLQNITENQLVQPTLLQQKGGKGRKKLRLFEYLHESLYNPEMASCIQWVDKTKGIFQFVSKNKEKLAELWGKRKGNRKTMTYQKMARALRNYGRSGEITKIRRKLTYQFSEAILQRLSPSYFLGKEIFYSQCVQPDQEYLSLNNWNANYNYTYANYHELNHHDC
# Procedure, shortened: as §1
# [14] = molecular target: ELF4 (Homo sapiens, UniProt Q99607 1-663); conditions: protein: recombinant; tags: N-terminal GST; dsDNA, one strand shown
# Procedure, shortened: as §1
# [15] = molecular target: T9, ELK4 (Homo sapiens, UniProt P28324-2 1-405); conditions: protein: recombinant; tags: N-terminal GST; dsDNA, one strand shown
# T9 sequence: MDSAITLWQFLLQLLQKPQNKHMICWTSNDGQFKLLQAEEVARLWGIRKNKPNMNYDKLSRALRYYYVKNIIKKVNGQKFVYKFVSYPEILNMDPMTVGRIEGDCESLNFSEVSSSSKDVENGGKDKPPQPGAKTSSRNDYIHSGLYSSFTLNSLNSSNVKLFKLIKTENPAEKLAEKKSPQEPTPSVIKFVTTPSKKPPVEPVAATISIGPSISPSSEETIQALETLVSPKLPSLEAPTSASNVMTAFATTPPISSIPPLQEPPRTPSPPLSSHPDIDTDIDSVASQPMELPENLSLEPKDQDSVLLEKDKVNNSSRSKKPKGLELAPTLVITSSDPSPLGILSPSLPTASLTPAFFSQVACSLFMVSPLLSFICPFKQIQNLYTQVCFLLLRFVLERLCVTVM
# Procedure, shortened: as §1
# [16] = molecular target: T10, ETV2 (Homo sapiens, UniProt O00321 1-342); conditions: protein: recombinant; tags: N-terminal GST; dsDNA, one strand shown
# T10 sequence: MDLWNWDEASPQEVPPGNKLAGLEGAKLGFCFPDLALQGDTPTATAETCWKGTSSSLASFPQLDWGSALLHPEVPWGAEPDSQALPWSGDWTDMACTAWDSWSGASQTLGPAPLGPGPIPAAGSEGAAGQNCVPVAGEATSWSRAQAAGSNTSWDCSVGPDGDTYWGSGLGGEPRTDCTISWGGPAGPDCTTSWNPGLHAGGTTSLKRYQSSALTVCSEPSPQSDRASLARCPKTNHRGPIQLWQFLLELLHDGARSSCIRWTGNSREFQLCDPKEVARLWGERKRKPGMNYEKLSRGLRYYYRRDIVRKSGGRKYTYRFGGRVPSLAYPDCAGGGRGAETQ
# Procedure, shortened: as §1
# [17] = molecular target: T11, ELF3 (Homo sapiens, UniProt P78545 1-371); conditions: protein: recombinant; tags: N-terminal GST; dsDNA, one strand shown
# T11 sequence: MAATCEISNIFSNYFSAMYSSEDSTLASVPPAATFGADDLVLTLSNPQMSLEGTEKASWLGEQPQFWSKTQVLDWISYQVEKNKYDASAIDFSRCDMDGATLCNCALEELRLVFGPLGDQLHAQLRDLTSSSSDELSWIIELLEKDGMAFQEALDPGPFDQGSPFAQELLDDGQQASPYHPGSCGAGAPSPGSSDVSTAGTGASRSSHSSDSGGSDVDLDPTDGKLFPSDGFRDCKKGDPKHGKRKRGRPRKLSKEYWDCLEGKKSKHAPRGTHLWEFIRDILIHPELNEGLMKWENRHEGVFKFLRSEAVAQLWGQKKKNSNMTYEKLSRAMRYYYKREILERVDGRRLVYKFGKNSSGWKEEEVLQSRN
# Procedure, shortened: as §1
# [18] = molecular target: CRX (Homo sapiens, UniProt O43186 1-299); conditions: protein: recombinant; tags: N-terminal GST; dsDNA, one strand shown
# Procedure, shortened: as §1
# [19] = molecular target: ETV1 (Homo sapiens, UniProt P50549 1-477); conditions: protein: recombinant; tags: N-terminal GST; dsDNA, one strand shown
# Procedure, shortened: as §1
# Chain of SPIB (Q01892 whole entry): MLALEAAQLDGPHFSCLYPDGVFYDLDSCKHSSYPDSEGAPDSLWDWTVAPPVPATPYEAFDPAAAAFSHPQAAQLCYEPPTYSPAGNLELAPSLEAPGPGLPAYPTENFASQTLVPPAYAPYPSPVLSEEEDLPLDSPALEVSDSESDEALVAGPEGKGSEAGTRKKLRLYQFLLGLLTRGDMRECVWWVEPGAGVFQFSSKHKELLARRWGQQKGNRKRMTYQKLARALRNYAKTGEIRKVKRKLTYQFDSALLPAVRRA
# Chain of CRX (O43186 whole entry): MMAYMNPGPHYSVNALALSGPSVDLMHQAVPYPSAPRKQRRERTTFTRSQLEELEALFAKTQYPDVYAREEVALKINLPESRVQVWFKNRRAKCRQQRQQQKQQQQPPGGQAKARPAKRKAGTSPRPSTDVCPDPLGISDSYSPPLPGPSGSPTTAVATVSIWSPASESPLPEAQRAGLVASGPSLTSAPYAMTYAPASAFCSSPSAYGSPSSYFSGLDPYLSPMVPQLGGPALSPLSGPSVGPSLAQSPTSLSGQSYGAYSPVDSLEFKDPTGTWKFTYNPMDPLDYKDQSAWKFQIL
# Chain of ETV1 (P50549 whole entry): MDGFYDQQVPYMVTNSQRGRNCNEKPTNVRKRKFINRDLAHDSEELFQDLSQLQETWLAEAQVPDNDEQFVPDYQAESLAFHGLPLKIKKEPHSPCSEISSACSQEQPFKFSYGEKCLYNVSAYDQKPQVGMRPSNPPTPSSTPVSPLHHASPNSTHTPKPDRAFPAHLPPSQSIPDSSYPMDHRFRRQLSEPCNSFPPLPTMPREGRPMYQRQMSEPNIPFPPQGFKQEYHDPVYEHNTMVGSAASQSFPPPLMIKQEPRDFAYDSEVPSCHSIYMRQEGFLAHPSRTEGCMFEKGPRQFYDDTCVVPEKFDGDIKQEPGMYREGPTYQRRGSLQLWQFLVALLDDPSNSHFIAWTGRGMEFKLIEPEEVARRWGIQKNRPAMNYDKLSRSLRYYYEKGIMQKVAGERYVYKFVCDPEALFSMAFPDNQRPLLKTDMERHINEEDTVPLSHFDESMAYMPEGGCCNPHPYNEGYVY
# Chain of HSF1 (Q00613 whole entry): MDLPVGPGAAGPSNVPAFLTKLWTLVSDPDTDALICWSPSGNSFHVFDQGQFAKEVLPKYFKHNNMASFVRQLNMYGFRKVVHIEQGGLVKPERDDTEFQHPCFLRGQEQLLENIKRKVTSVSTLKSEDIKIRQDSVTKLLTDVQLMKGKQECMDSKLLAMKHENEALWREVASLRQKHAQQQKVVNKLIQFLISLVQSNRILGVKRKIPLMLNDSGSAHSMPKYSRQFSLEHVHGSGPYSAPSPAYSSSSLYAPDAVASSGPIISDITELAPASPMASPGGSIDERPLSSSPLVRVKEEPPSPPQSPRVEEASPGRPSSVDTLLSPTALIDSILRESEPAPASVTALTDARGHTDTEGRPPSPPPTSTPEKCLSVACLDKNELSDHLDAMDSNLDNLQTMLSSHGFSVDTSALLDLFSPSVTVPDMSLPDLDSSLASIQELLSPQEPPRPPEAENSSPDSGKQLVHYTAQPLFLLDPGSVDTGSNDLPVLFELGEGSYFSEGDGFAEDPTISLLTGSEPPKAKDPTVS
# Chain of ETV5 (P41161 whole entry): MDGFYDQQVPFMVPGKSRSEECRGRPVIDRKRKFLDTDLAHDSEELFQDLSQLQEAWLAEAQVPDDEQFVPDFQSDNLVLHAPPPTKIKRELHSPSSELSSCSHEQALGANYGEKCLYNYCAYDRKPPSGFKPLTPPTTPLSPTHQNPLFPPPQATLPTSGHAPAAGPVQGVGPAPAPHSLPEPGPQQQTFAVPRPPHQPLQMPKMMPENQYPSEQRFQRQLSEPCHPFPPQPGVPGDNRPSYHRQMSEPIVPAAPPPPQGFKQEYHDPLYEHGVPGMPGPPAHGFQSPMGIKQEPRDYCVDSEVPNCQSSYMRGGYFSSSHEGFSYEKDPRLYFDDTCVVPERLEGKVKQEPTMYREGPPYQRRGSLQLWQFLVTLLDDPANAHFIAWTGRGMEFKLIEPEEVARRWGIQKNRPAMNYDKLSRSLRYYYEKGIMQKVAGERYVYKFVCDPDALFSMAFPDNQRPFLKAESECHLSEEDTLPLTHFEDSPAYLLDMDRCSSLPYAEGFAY
# Chain of ELF1 (P32519 whole entry): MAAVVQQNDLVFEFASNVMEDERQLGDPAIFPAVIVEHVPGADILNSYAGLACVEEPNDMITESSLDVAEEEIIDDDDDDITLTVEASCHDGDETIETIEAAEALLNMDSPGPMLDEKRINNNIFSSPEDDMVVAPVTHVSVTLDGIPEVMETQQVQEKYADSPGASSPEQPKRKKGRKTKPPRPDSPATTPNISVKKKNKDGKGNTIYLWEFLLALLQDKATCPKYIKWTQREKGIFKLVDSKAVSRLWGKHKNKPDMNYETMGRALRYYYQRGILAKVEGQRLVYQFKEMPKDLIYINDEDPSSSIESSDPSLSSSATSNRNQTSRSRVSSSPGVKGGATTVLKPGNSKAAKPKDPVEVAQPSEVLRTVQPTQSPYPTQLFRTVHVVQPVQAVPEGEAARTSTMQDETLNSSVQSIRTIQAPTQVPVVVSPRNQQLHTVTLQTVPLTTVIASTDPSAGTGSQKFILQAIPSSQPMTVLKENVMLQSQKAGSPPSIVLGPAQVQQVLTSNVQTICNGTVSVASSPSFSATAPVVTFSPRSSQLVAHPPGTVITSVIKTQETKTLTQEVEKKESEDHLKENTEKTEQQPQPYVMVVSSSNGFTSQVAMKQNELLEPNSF
# Chain of ELF4 (Q99607 whole entry): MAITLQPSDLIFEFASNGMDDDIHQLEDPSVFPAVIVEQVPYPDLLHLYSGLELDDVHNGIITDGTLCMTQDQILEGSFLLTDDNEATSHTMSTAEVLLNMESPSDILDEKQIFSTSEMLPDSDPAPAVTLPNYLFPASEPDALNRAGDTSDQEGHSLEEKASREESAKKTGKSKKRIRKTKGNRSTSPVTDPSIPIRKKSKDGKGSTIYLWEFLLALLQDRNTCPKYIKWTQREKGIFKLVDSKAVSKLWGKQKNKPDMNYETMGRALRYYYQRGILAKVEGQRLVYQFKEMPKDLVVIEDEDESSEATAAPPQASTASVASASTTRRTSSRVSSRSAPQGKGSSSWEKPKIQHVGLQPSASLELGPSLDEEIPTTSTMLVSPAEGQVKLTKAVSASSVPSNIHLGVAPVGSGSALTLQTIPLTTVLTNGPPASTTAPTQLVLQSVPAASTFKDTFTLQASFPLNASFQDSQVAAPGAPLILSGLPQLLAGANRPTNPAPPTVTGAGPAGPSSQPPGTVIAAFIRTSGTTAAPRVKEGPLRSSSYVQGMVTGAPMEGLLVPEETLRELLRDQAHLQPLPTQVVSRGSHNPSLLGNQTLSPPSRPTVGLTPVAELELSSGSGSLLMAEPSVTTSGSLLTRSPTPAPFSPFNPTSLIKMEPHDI
sequence,measurement,setting,value
GGCTCA,binding signal,[1],"1.22 fold enrichment (6-mer frequency, TF over GST control)"
same,binding signal,[2],"1.38 fold enrichment (6-mer frequency, TF over GST control)"
same,binding signal,[3],"1.32 fold enrichment (6-mer frequency, TF over GST control)"
same,binding signal,[4],"1.33 fold enrichment (6-mer frequency, TF over GST control)"
same,binding signal,[5],"1.34 fold enrichment (6-mer frequency, TF over GST control)"
same,binding signal,[6],"1.23 fold enrichment (6-mer frequency, TF over GST control)"
same,binding signal,[7],"1.24 fold enrichment (6-mer frequency, TF over GST control)"
same,binding signal,[8],"1.24 fold enrichment (6-mer frequency, TF over GST control)"
same,binding signal,[9],"1.23 fold enrichment (6-mer frequency, TF over GST control)"
same,binding signal,[10],"1.22 fold enrichment (6-mer frequency, TF over GST control)"
same,binding signal,[11],"1.22 fold enrichment (6-mer frequency, TF over GST control)"
same,binding signal,[12],"1.27 fold enrichment (6-mer frequency, TF over GST control)"
same,binding signal,[13],"1.28 fold enrichment (6-mer frequency, TF over GST control)"
same,binding signal,[14],"1.3 fold enrichment (6-mer frequency, TF over GST control)"
same,binding signal,[15],"1.15 fold enrichment (6-mer frequency, TF over GST control)"
same,binding signal,[16],"1.13 fold enrichment (6-mer frequency, TF over GST control)"
same,binding signal,[17],"1.28 fold enrichment (6-mer frequency, TF over GST control)"
same,binding signal,[18],"1.53 fold enrichment (6-mer frequency, TF over GST control)"
same,binding signal,[19],"1.18 fold enrichment (6-mer frequency, TF over GST control)"
